Laboratory results: the supplement of paper PMC3334620
The full ranking holds about 33,000 sequences; the median of “E-score (-0.5 to 0.5)” is about -0.017, and the highest 2% start at about 0.3. Shown is part of a subset that was picked to be rich in the highest values.

Target: T1, Sut1 (UniProt P53032)
T1 sequence: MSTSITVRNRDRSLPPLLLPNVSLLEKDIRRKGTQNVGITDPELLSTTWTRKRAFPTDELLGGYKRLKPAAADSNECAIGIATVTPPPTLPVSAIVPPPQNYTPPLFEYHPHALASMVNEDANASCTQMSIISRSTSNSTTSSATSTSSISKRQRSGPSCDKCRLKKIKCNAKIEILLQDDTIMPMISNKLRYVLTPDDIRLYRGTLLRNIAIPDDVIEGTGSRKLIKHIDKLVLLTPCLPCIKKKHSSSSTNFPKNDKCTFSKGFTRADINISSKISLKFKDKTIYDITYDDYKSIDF
Assay: PBM E-score (8-mer binding enrichment) (E-score (-0.5 to 0.5)); higher = stronger / more preferred TF binding
Conditions: protein concentration: 200 nM; construct: GST-full length
Outline: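 Each ungapped eight-base word and its reverse complement, pooled, received an E-score from the Universal PBM Analysis Suite. Underlying scans, normalised with masliner, recorded fluorescent anti-GST bound to GST-tagged yeast transcription factors. These were applied at about 100-200 nM to universal all-10-mer Agilent arrays double-stranded by primer extension.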

Sequence	PBM E-score
CTTGAACA	0.0785
AAACAAAG	0.322
CCGACAAA	0.313
GGAGTAAA	0.333
TAGTTATA	0.318
AGCGTCCC	-0.168
CGGTGCAA	-0.00847
AAATATTA	0.227
CATGAGAA	0.0161
CTGGACTA	-0.0898
CAAGGGGA	-0.185
CTCCGTAC	0.331
CGCTGTAA	0.00093
ATGTAATG	0.23
TGAATTCA	0.0862
GACTCGCA	-0.0641
AAAGTAAT	0.204
GAGGATCA	-0.09
ATGATTTC	0.299
ATATGCAG	-0.134
CCAAGAAA	0.241
GGACCGGA	0.34
ATTTATCC	0.33
CTCTCCCC	-0.259
CGATTCTA	-0.0107

Sequence	PBM E-score
TCTCCGAA	0.446
ATTAATTC	0.298
AATGGATC	0.0349
AATTATTA	0.305
CACTAATA	0.213
ACACCGGT	0.0191
GGAAAATA	0.226
CTCCCTCC	-0.2
CACAACCA	0.0851
CTAGCCTC	-0.268
AATATTAT	0.319
GGCTCATA	-0.0389
GATCCGGA	0.324
GGGAGAAC	-0.0542
CCGGAACA	0.304
CATAAGGA	-0.134
AAAAAAAA	0.228
GAATAGGC	-0.0173
CCGCACGC	-0.237
GGGACCTA	0.0551
GTTCCCTA	-0.238
AGCAGAAA	0.175
ATGGACTA	-0.0502
ACGCGGCC	-0.273
AATTGAAG	0.115

Sequence	PBM E-score
TACCGGGA	0.229
CTGACCTC	-0.121
TAAAACAA	0.207
CGATCTCA	-0.0333
ACCAGAGT	-0.256
CTAGGAGC	-0.306
CGGACAAC	0.309
ATACAATA	0.299
AATCCGTC	0.0795
CACTCTGA	-0.165
CAGGAGTC	0.0824
ACGTCCGC	-0.121
ATTATATA	0.337
AAACCGGT	-0.0411
GGATAAAA	0.252
CGTGGGTC	-0.162
GAATTATA	0.335
ACACTCCG	0.438
CACTCCCG	-0.0356
CGCTCCGA	0.317
AAGCCTAG	-0.183
CAAAATTG	0.0231
CTAACGAA	-0.0566
GTCGCGCA	0.0446
TATACTGA	0.292

Sequence	PBM E-score
GTCCCCGA	0.066
ATTCATAA	0.127
CTCCGCTC	0.295
GCCACTCA	-0.126
AACTCGGG	-0.135
GACCCGGA	0.204
ACACGGAA	0.18
AATATATA	0.325
ATCGCAAA	0.0837
CTTTTGAA	0.152
ATTAATTG	0.187
ATTTAACA	0.213
GCATCGTA	-0.0143
CCGGACCA	0.241
CATGCGTA	-0.0829
AAGGTCTA	-0.127
ATTTGCTC	0.141
GTCCCGGA	0.348
GCGGACCA	0.175
ATCCGGTG	0.0918
GGTCGAAA	-0.14
TACTCGGA	0.324
CACCGGTG	0.0775
ACCCCGGG	0.347
CTTATTTA	0.101

Sequence	PBM E-score
TCCAGAGA	-0.187
ACGTATAG	0.0316
ATAACTCC	0.365
ACCATAAC	0.0292
CTTGTATA	0.166
AAGATAAA	0.199
AATTATAA	0.335
CTATCCAA	0.057
CGAATATA	0.231
AATGTCCA	0.0363
TAATCGAA	0.0525
ATCGGAGA	0.416
AAAAAATA	0.242
AGAACTCG	-0.03
ATTTTCGA	0.0872
CGAGTTCA	-0.149
AGACGGAA	0.0433
CAGACGAC	-0.213
CTGTAATA	0.218
CCATTCGG	0.00649
CGGGGACA	-0.0417
GAGTCCGA	0.476
ATAATTTG	0.249
GGGGGCAA	-0.211
ACATCGCC	-0.112

Sequence	PBM E-score
AGCCTAAC	-0.192
ATGCCCCC	-0.387
ACGTATTC	-0.0472
ACGCGGAT	0.0724
GAGGAGTA	-0.0389
ATAAAGAA	0.19
AGTGAACA	0.0388
TAGCATCA	-0.0462
ACTACAAA	0.302
TACTTATA	0.151
AAGCAGAG	-0.037
GAGCTATC	-0.0645
TGTTCGAA	0.103
AATCTCCC	-0.268
GCTCCGTA	0.291
GTATAACA	0.215
CGGGTTGA	-0.223
ACGGAACA	0.229
CCTTGCAG	-0.143
AGAAACCT	0.149
GACTGATA	0.0856
CGAGTGAG	0.0764
GACACCGC	-0.0517
CAGAAATC	0.0914
AATCGGAT	0.183

Sequence	PBM E-score
AATTGTAC	0.146
GACGGTCA	-0.253
AAAAGTCT	0.102
AAGGCTGG	-0.146
CAATCGAG	-0.309
CACGGAGC	0.354
ACTCTCCG	0.27
AAACCTAT	0.123
CGCTCAGC	-0.105
AGCATACA	0.187
GAACAGTC	0.0217
GGGACTGA	-0.185
CGGAGAAG	0.36
AATGCTTG	-0.238
AAATTATA	0.351
GATCCGAA	0.26
ACATCTGC	-0.193
CAGTTGTA	0.00162
CGCATTCC	-0.284
GTTTCGGA	0.334
CATCGGCG	-0.137
AAAAATTA	0.228
